Experimental findings from publication PMC7862700, “An all-to-all approach to the identification of sequence-specific readers for epigenetic DNA modifications on cytosine” are described below.

Common to all, as to assay: DAPPL (digital affinity profiling via proximity ligation, sequencing); 10 mM Tris-HCl pH 7.5, 50 mM NaCl, 1 mM DTT, 4% glycerol, room temperature, 30 min; GST-TFs on glutathione beads, 16-mer random dsDNA library, 0.1% formaldehyde crosslink after washing; high values mean tight binding
For one assay, the target named is T1, FLI1 (Homo sapiens, UniProt Q01543 1-452).
T1 sequence: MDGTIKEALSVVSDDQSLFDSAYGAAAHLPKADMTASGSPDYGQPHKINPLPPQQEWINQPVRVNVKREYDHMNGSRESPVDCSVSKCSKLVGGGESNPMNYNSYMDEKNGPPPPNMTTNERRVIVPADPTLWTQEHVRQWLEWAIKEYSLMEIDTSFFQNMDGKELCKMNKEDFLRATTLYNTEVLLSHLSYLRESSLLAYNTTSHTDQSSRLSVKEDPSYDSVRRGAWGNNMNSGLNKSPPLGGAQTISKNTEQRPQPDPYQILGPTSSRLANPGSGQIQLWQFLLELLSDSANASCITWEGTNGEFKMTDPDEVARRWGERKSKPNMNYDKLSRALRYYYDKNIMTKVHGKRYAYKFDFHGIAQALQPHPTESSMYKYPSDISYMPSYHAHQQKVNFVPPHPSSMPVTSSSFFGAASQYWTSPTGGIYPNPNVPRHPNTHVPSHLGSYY
To be noted: protein: recombinant; tags: N-terminal GST; dsDNA, one strand shown. The method in brief: (§1)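 In yeast, human transcription factors were expressed with a GST fusion, then pulled down on glutathione beads and given DNA barcodes. Pooled with a tag-only sample, they were exposed to 200 nmole of a 16-mer random double-stranded DNA library (Tris/NaCl/DTT/glycerol buffer, room temperature, 30 min), washed, crosslinked with 0.1% formaldehyde, proximity-ligated using BsaI/T4 ligase for 1 h at 37 °C, PCR-amplified and read on an Illumina NextSeq500. Each hexamer's frequency of reads for a factor, divided by the matching frequency for the tag-only sample, gives the binding signal.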

For another assay, the target named is T2, ELK1 (Homo sapiens, UniProt P19419 1-428).
T2 sequence: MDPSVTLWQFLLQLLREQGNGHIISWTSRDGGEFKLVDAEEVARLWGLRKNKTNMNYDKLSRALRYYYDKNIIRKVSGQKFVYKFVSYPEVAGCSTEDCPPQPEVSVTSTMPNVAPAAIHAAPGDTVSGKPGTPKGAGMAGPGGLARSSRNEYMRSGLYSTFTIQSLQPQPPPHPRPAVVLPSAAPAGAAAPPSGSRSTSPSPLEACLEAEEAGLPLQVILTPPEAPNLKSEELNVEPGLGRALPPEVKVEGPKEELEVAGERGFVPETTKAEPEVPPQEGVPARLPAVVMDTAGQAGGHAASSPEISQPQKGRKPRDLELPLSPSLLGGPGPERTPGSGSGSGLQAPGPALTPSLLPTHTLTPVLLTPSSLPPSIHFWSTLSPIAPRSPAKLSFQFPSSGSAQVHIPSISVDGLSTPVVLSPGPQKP
To be noted: protein: recombinant; tags: N-terminal GST; dsDNA, one strand shown. In a few lines:
as §1

The target of a further assay is T3, GABPA (Homo sapiens, UniProt Q06546 1-454).
T3 sequence: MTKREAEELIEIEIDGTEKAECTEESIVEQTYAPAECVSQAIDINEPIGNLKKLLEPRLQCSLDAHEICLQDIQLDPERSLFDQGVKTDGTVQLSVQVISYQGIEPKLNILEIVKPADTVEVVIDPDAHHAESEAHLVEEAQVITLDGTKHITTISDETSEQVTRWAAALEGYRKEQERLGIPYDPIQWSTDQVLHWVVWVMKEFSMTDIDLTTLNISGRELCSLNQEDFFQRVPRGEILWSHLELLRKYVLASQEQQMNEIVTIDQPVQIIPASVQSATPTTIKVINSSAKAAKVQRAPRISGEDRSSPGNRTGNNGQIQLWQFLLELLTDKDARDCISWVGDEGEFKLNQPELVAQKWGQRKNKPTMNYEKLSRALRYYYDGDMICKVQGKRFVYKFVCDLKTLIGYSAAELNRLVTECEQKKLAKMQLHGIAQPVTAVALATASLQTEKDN
To be noted: protein: recombinant; tags: N-terminal GST; dsDNA, one strand shown. In a few lines: as §1

The target of a further assay is T4, ERG (Homo sapiens, UniProt P11308 1-479).
T4 sequence: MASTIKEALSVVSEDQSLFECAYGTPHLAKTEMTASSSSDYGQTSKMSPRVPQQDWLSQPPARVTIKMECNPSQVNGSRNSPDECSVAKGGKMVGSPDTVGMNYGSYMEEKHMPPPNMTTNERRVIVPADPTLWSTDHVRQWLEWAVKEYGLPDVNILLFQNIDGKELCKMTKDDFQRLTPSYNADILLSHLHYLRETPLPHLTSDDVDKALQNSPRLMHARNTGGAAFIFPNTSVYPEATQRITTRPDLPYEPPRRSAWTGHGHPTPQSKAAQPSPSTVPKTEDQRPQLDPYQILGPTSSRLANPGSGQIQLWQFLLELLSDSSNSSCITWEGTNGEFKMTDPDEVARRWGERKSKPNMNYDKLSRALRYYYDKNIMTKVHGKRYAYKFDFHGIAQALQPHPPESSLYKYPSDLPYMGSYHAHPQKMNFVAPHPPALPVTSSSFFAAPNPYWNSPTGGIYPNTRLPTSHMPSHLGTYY
To be noted: protein: recombinant; tags: N-terminal GST; dsDNA, one strand shown. The method in brief: as §1

The target in the next assay is ELF1 (Homo sapiens, UniProt P32519 1-619). To be noted: protein: recombinant; tags: N-terminal GST; dsDNA, one strand shown. In a few lines: as §1
Chain of ELF1 (P32519 whole entry): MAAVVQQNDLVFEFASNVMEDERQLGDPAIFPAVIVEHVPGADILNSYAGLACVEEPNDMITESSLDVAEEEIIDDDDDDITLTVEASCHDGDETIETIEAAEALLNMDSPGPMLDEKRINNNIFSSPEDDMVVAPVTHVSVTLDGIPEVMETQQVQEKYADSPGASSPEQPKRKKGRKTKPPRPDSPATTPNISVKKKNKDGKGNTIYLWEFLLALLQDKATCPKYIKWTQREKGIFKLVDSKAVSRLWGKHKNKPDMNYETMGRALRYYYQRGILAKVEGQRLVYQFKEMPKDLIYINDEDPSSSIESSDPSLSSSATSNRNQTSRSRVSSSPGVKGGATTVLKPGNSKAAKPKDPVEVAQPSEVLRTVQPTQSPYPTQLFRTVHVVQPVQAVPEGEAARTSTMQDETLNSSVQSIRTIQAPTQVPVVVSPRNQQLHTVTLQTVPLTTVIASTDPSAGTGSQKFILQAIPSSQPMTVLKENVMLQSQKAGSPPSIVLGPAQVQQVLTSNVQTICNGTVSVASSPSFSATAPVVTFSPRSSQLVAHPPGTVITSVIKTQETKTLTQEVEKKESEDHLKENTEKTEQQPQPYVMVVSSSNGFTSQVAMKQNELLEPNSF
For the next assay, the target named is T5, EHF (Homo sapiens, UniProt Q9NZC4 1-300).
T5 sequence: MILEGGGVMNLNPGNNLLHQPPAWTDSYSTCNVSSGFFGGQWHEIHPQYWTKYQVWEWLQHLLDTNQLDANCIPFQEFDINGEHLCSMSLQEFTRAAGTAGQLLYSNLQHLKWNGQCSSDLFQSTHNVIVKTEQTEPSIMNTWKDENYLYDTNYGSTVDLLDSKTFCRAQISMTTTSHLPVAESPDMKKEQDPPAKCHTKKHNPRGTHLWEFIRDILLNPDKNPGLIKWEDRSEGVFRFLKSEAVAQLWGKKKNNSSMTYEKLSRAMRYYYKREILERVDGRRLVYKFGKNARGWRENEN
To be noted: protein: recombinant; tags: N-terminal GST; dsDNA, one strand shown. The method in brief:
as §1

The target of the next assay is SPI1 (Homo sapiens, UniProt P17947 1-270). To be noted: protein: recombinant; tags: N-terminal GST; dsDNA, one strand shown. In a few lines:
as §1

The next assay has as its target SPIB (Homo sapiens, UniProt Q01892 1-262). To be noted: protein: recombinant; tags: N-terminal GST; dsDNA, one strand shown. In a few lines: as §1
Another assay addresses T6, ELK3 (Homo sapiens, UniProt P41970 1-407).
T6 sequence: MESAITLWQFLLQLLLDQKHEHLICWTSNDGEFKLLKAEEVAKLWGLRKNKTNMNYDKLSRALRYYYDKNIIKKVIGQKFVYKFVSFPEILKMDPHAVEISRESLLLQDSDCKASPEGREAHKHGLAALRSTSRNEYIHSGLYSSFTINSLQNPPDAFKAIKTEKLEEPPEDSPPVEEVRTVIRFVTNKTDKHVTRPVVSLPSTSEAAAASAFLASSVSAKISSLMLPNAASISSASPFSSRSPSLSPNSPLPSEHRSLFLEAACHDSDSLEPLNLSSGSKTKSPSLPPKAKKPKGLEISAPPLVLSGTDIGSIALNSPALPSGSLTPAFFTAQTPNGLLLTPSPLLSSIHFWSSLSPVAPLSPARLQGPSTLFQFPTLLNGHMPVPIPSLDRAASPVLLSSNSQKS
To be noted: protein: recombinant; tags: N-terminal GST; dsDNA, one strand shown. In a few lines:
as §1

A further assay addresses T7, FEV (Homo sapiens, UniProt Q99581 1-238).
T7 sequence: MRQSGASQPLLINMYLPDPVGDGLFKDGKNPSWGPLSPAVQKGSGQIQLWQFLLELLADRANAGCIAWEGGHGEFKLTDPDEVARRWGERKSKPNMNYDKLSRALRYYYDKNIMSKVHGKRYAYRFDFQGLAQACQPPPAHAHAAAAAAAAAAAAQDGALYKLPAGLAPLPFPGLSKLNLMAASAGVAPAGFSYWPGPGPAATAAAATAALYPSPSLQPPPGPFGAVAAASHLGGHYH
To be noted: protein: recombinant; tags: N-terminal GST; dsDNA, one strand shown. The method in brief: as §1

The next assay has as its target ETV5 (Homo sapiens, UniProt P41161 1-510). To be noted: protein: recombinant; tags: N-terminal GST; dsDNA, one strand shown. The method in brief: as §1
The target of another assay is HSF1 (Homo sapiens, UniProt Q00613 1-529). To be noted: protein: recombinant; tags: N-terminal GST; chain copies: 3; dsDNA, one strand shown. In a few lines: as §1
Chain of HSF1 (Q00613 whole entry): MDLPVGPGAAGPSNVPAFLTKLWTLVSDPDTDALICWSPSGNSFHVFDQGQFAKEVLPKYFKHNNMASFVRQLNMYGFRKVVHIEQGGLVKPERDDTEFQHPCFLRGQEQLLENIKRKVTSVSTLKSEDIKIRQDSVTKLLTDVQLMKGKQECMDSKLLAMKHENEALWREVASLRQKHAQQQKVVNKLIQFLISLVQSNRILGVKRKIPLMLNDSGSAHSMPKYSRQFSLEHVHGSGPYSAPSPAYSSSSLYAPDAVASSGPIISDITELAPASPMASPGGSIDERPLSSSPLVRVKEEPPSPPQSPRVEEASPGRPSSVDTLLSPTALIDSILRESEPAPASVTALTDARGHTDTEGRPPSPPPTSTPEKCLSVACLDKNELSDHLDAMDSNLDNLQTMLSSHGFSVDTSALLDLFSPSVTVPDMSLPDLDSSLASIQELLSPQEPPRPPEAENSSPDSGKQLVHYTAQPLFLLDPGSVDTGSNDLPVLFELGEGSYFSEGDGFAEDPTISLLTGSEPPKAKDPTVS
For another assay, the target named is T8, SPIC (Homo sapiens, UniProt Q8N5J4 1-248).
T8 sequence: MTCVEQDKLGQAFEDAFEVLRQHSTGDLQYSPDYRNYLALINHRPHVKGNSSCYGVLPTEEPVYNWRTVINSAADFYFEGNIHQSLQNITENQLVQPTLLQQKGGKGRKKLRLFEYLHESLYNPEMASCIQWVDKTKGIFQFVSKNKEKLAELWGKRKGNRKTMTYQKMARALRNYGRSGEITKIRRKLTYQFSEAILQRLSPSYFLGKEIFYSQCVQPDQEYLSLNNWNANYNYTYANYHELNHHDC
To be noted: protein: recombinant; tags: N-terminal GST; dsDNA, one strand shown. In a few lines:
as §1

For the next assay, the target named is ELF4 (Homo sapiens, UniProt Q99607 1-663). To be noted: protein: recombinant; tags: N-terminal GST; dsDNA, one strand shown. The method in brief:
as §1

In a further assay the target is T9, ELK4 (Homo sapiens, UniProt P28324-2 1-405).
T9 sequence: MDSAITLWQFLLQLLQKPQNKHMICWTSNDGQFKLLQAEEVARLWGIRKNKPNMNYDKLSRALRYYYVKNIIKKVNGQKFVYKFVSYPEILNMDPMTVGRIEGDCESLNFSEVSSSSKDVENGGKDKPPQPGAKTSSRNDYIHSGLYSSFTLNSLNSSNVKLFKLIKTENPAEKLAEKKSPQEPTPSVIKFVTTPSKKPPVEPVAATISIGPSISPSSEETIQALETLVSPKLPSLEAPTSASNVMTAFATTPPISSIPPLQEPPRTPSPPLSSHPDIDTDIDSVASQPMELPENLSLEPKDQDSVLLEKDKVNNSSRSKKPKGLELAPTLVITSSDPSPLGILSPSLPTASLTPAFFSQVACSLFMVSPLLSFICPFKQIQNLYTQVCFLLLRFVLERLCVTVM
To be noted: protein: recombinant; tags: N-terminal GST; dsDNA, one strand shown. In a few lines: as §1

Another assay has as its target T10, ETV2 (Homo sapiens, UniProt O00321 1-342).
T10 sequence: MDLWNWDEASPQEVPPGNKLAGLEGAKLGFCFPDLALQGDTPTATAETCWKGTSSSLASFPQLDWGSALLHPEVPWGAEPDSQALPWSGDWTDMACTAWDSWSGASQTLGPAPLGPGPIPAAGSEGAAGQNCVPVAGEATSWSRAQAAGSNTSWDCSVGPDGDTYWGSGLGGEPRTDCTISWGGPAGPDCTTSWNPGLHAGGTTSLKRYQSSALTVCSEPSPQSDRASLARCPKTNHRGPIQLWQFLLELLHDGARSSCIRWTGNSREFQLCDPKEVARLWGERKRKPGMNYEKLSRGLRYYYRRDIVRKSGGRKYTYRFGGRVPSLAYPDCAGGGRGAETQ
To be noted: protein: recombinant; tags: N-terminal GST; dsDNA, one strand shown. The method in brief: as §1

For another assay, the target named is T11, ELF3 (Homo sapiens, UniProt P78545 1-371).
T11 sequence: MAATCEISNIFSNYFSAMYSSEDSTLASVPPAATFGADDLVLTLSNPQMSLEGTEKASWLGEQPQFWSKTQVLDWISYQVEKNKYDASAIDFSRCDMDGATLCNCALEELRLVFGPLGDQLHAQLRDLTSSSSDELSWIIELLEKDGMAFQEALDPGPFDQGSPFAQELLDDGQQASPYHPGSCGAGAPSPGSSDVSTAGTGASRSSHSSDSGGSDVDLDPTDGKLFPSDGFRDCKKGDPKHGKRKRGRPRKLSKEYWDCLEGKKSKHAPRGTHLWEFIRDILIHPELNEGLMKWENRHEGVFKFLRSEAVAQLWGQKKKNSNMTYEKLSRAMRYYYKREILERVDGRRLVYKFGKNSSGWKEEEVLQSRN
To be noted: protein: recombinant; tags: N-terminal GST; dsDNA, one strand shown. The method in brief:
as §1

Another assay deals with CRX (Homo sapiens, UniProt O43186 1-299). To be noted: protein: recombinant; tags: N-terminal GST; dsDNA, one strand shown. The method in brief: as §1
Chain of CRX (O43186 whole entry): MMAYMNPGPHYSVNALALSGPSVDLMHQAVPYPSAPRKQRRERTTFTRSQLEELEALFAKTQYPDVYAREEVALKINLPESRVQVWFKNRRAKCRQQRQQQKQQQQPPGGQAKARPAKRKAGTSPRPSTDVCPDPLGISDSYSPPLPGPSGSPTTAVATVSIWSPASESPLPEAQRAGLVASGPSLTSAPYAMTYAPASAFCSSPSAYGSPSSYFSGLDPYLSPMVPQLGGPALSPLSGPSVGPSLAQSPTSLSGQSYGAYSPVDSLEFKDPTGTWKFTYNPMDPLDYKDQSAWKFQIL
In a further assay the target is ETV1 (Homo sapiens, UniProt P50549 1-477). To be noted: protein: recombinant; tags: N-terminal GST; dsDNA, one strand shown. In a few lines: as §1
Chain of ETV1 (P50549 whole entry): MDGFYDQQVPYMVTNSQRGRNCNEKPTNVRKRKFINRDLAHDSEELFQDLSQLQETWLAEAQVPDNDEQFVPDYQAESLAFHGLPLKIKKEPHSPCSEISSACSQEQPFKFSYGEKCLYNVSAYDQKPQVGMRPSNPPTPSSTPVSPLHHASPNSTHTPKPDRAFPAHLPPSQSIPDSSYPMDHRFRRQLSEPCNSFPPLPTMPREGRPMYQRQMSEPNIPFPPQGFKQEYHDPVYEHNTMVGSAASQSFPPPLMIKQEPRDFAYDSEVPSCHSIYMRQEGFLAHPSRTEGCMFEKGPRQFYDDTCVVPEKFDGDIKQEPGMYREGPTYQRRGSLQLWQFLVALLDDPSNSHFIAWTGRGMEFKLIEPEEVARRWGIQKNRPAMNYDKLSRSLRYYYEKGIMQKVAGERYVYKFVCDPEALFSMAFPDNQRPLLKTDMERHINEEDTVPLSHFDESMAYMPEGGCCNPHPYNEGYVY

Chain of ELF4 (Q99607 whole entry): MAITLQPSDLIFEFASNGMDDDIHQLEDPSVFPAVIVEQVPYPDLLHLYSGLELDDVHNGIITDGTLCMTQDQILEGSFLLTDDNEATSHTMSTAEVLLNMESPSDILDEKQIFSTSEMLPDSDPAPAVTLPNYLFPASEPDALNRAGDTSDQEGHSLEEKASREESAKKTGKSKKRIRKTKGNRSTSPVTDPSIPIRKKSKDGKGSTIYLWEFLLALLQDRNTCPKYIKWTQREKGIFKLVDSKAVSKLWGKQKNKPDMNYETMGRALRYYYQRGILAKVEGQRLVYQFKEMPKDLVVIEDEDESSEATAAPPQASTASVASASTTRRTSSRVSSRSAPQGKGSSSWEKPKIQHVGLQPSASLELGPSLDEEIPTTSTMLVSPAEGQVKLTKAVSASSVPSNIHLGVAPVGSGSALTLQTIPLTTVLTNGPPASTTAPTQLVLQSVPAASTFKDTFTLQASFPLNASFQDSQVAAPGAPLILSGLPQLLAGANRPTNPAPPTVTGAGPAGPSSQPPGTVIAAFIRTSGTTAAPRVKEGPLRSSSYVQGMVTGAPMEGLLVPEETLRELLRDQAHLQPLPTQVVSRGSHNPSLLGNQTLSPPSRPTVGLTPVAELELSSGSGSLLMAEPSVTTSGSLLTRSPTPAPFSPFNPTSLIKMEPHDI
Chain of ETV5 (P41161 whole entry): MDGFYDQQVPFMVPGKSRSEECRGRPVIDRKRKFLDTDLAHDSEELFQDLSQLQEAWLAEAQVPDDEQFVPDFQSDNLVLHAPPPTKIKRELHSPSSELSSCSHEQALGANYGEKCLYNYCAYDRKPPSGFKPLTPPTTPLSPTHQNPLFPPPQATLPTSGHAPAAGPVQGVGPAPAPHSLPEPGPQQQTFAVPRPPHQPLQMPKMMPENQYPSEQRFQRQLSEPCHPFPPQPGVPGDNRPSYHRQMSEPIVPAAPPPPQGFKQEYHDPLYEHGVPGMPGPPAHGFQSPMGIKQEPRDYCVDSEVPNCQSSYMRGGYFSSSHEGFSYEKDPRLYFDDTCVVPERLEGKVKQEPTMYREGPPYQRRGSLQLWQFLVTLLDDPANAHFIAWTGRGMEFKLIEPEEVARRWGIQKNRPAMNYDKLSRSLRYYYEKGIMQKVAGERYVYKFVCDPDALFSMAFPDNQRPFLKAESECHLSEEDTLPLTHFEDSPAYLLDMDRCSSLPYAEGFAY
Chain of SPIB (Q01892 whole entry): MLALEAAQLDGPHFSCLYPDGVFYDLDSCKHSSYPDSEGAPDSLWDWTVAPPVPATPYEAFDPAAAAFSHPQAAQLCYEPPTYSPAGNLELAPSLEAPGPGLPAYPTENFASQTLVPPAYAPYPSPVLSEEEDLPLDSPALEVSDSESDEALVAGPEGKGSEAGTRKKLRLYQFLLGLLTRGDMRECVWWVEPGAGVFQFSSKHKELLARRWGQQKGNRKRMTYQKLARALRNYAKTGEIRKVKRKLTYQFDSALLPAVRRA

In the case of GCTCTT, the binding signal is 1.58 fold enrichment (6-mer frequency, TF over GST control) with FLI1; 1.55 fold enrichment (6-mer frequency, TF over GST control) with ELK1; 1.52 fold enrichment (6-mer frequency, TF over GST control) with GABPA; 1.39 fold enrichment (6-mer frequency, TF over GST control) with ERG; 1.66 fold enrichment (6-mer frequency, TF over GST control) in the assay with ELF1; 1.29 fold enrichment (6-mer frequency, TF over GST control) in the assay with EHF. For the same sequence, the binding signal is 1.37 fold enrichment (6-mer frequency, TF over GST control) in the assay with SPI1; 1.49 fold enrichment (6-mer frequency, TF over GST control) in the assay with SPIB; 1.56 fold enrichment (6-mer frequency, TF over GST control) in the assay with ELK3; 1.48 fold enrichment (6-mer frequency, TF over GST control) with FEV; 1.53 fold enrichment (6-mer frequency, TF over GST control) with ETV5; 1.34 fold enrichment (6-mer frequency, TF over GST control) in the assay with HSF1. For the same sequence, the binding signal with SPIC is 1.31 fold enrichment (6-mer frequency, TF over GST control); in the assay with ELF4, 1.56 fold enrichment (6-mer frequency, TF over GST control); with ELK4, 1.41 fold enrichment (6-mer frequency, TF over GST control); in the assay with ETV2, 1.61 fold enrichment (6-mer frequency, TF over GST control); in the assay with ELF3 it was 1.58 fold enrichment (6-mer frequency, TF over GST control); in the assay with CRX, 1.55 fold enrichment (6-mer frequency, TF over GST control). The binding signal with ETV1 is 1.54 fold enrichment (6-mer frequency, TF over GST control).
